Results published in ChEMBL document CHEMBL1961873, “Compounds: GSK PKIS; Assays: Nanosyn kinase panel” (2012).

Columns and labels:
[1] = molecular target: Death-associated protein kinase 1 (Homo sapiens) (UniProt P53355); conditions: at 1 µM;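 also: each value is a mean inhibition figure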
[2] = molecular target: T1, Serine/threonine-protein kinase DCLK2 (Homo sapiens) (UniProt Q8N568); conditions: at 0.1 µM
T1 sequence (whole entry): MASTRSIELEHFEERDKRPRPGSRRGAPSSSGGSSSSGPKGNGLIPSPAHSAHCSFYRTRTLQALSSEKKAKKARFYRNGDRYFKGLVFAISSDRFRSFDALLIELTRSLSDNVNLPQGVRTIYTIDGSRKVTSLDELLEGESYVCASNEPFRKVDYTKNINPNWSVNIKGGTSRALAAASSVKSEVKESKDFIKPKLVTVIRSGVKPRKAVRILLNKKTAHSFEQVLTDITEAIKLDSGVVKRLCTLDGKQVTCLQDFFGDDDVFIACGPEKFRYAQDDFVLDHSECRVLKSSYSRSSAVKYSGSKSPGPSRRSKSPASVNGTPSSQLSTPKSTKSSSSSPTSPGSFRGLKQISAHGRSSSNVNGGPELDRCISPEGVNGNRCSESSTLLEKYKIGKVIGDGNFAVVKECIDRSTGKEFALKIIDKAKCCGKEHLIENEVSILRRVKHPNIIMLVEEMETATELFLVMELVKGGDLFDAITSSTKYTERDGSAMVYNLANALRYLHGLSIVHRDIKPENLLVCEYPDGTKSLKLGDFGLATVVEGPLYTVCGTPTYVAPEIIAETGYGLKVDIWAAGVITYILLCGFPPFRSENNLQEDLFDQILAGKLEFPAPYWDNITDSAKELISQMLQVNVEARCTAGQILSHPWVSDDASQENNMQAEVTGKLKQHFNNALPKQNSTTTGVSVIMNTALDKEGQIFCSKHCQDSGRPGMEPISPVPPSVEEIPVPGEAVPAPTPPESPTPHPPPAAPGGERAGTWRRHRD

[3] = molecular target: T1, Serine/threonine-protein kinase DCLK2 (Homo sapiens); conditions: at 1 µM
[4] = molecular target: MAP kinase-activated protein kinase 2 (Homo sapiens) (UniProt P49137); conditions: at 0.1 µM
[5] = molecular target: MAP kinase-activated protein kinase 2 (Homo sapiens) (UniProt P49137); conditions: at 1 µM
[6] = molecular target: MAP kinase-activated protein kinase 3 (Homo sapiens) (UniProt Q16644); conditions: at 0.1 µM
[7] = molecular target: MAP kinase-activated protein kinase 3 (Homo sapiens) (UniProt Q16644); conditions: at 1 µM
[8] = molecular target: Serine/threonine-protein kinase MARK1 (Homo sapiens) (UniProt Q9P0L2); conditions: at 0.1 µM
[9] = molecular target: Serine/threonine-protein kinase MARK1 (Homo sapiens) (UniProt Q9P0L2); conditions: at 1 µM
[10] = molecular target: MAP/microtubule affinity-regulating kinase 3 (Homo sapiens) (UniProt P27448); conditions: at 0.1 µM
[11] = molecular target: MAP/microtubule affinity-regulating kinase 3 (Homo sapiens) (UniProt P27448); conditions: at 1 µM
[12] = molecular target: T2, MAP/microtubule affinity-regulating kinase 4 (Homo sapiens) (UniProt Q96L34); conditions: at 0.1 µM
T2 sequence (whole entry): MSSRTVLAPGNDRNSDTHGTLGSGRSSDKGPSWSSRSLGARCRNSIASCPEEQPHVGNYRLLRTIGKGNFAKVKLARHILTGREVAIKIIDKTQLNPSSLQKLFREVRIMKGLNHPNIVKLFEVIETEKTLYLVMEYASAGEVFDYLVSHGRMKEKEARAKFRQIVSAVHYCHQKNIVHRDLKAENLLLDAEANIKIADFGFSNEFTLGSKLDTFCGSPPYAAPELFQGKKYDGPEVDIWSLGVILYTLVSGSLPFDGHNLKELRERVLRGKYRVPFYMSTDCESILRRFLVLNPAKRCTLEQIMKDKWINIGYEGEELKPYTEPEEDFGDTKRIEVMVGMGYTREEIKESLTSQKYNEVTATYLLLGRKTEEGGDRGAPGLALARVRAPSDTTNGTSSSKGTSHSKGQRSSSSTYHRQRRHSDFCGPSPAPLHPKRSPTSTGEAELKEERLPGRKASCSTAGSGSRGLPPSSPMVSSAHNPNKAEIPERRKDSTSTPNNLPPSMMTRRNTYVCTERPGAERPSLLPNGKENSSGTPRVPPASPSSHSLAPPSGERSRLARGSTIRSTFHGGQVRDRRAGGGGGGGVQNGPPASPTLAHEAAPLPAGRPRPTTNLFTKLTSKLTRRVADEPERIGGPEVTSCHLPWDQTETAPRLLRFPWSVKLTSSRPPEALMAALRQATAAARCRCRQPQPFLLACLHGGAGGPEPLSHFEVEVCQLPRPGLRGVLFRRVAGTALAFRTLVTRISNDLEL

[13] = molecular target: T2, MAP/microtubule affinity-regulating kinase 4 (Homo sapiens); conditions: at 1 µM
[14] = molecular target: Maternal embryonic leucine zipper kinase (Homo sapiens) (UniProt Q14680); conditions: at 0.1 µM
[15] = molecular target: Maternal embryonic leucine zipper kinase (Homo sapiens) (UniProt Q14680); conditions: at 1 µM
[16] = molecular target: MAP kinase-interacting serine/threonine-protein kinase 1 (Homo sapiens) (UniProt Q9BUB5); conditions: at 0.1 µM
[17] = molecular target: MAP kinase-interacting serine/threonine-protein kinase 1 (Homo sapiens) (UniProt Q9BUB5); conditions: at 1 µM
[18] = molecular target: MAP kinase-interacting serine/threonine-protein kinase 2 (Homo sapiens) (UniProt Q9HBH9); conditions: at 0.1 µM
[19] = molecular target: MAP kinase-interacting serine/threonine-protein kinase 2 (Homo sapiens) (UniProt Q9HBH9); conditions: at 1 µM
[20] = molecular target: Serine/threonine-protein kinase MARK2 (Homo sapiens) (UniProt Q7KZI7); conditions: at 0.1 µM;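 also: mean percent inhibition of PAR-1Balpha kinase activity, reported from the GSK PKIS screen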
Sequence of Serine/threonine-protein kinase MARK2 (Homo sapiens) (Q7KZI7 whole entry): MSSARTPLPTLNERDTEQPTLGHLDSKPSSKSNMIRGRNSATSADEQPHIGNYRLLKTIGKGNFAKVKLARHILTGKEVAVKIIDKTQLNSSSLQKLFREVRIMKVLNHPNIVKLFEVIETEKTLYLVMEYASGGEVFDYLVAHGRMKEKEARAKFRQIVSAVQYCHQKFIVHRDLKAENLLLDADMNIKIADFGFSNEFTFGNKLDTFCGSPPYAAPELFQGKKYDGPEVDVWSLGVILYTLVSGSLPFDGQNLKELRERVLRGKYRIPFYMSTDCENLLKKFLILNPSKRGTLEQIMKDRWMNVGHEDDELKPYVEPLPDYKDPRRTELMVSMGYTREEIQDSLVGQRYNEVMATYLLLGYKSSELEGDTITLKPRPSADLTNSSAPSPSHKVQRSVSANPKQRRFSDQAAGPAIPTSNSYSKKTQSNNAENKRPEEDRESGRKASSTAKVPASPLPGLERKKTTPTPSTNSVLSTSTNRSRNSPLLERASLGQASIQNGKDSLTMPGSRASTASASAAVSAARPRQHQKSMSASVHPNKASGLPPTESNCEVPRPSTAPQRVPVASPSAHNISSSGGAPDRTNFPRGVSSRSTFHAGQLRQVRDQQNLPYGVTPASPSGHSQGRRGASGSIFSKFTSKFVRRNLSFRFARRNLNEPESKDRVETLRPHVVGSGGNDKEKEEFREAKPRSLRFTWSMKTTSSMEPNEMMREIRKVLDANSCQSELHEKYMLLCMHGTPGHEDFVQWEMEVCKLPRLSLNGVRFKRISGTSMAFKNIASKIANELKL

Sequence of MAP/microtubule affinity-regulating kinase 3 (Homo sapiens) (P27448 whole entry, looked up): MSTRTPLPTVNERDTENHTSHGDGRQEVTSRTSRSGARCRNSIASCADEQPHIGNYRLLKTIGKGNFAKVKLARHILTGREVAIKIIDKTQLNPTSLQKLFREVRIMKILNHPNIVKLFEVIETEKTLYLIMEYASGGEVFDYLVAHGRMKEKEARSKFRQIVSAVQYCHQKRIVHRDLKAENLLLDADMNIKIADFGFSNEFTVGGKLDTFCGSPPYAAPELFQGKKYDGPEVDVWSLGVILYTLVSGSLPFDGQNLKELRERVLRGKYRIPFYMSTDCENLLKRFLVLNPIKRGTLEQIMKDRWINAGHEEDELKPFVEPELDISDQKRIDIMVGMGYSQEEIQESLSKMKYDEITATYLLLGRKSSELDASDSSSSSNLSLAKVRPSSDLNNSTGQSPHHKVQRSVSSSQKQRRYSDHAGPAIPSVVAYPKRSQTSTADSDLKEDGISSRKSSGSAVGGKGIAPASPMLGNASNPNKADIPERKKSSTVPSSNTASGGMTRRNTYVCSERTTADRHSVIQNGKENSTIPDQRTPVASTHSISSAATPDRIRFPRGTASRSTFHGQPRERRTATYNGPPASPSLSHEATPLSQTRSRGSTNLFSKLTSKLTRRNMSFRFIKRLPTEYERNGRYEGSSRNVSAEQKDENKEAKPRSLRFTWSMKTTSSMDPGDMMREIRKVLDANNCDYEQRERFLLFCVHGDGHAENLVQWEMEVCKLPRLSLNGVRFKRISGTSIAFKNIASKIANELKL
Sequence of MAP kinase-activated protein kinase 2 (Homo sapiens) (P49137 whole entry, looked up): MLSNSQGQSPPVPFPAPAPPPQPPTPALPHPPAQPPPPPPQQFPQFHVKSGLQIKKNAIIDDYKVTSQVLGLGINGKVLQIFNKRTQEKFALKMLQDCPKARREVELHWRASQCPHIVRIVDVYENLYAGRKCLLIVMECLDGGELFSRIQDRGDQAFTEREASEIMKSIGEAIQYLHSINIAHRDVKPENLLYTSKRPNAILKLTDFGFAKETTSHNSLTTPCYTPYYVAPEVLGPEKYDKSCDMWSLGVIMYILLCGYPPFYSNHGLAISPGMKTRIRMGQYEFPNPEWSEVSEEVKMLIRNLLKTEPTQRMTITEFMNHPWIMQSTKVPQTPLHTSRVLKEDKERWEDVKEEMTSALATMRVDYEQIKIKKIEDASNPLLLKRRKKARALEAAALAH
Sequence of MAP kinase-interacting serine/threonine-protein kinase 2 (Homo sapiens) (Q9HBH9 whole entry, looked up): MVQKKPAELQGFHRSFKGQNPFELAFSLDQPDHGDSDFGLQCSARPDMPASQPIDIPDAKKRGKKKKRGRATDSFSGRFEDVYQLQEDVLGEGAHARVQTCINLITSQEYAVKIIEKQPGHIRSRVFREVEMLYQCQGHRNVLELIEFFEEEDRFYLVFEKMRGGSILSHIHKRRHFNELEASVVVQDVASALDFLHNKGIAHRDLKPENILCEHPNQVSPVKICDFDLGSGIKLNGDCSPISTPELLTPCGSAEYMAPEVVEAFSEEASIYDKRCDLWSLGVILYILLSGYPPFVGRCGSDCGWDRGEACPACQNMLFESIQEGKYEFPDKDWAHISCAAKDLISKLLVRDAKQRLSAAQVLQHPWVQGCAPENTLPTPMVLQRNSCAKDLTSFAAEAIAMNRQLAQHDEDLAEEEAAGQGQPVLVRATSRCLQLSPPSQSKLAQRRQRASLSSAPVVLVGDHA
Sequence of MAP kinase-activated protein kinase 3 (Homo sapiens) (Q16644 whole entry, looked up): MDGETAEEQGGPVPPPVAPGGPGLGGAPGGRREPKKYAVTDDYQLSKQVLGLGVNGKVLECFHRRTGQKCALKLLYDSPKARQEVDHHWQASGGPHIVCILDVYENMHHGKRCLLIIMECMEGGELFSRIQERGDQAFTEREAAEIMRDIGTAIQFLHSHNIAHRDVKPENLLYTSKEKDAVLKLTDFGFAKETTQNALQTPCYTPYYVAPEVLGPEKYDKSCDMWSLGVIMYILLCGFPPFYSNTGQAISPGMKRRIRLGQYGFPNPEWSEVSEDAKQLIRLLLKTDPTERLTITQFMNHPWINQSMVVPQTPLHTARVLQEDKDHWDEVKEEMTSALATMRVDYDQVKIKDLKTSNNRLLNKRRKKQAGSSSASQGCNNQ
Sequence of Serine/threonine-protein kinase MARK1 (Homo sapiens) (Q9P0L2 whole entry, looked up): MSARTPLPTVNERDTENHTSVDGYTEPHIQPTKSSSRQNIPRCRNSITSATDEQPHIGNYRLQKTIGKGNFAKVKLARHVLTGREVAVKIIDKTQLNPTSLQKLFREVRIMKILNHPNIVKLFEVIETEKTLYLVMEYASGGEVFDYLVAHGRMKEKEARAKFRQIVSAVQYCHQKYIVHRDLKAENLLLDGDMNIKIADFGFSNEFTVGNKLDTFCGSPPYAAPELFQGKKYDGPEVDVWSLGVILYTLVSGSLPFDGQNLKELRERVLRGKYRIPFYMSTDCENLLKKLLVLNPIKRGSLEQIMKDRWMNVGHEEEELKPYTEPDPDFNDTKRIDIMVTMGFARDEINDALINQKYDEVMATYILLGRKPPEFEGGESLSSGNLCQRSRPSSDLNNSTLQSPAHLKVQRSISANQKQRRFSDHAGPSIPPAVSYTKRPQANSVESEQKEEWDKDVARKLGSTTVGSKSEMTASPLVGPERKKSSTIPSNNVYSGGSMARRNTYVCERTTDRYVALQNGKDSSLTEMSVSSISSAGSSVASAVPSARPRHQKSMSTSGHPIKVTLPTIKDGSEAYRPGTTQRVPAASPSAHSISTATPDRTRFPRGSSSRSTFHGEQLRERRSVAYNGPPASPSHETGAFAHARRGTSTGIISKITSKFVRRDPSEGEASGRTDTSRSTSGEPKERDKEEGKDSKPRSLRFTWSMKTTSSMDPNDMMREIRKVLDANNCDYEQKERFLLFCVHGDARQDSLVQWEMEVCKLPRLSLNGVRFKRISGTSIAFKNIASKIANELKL
Sequence of Maternal embryonic leucine zipper kinase (Homo sapiens) (Q14680 whole entry, looked up): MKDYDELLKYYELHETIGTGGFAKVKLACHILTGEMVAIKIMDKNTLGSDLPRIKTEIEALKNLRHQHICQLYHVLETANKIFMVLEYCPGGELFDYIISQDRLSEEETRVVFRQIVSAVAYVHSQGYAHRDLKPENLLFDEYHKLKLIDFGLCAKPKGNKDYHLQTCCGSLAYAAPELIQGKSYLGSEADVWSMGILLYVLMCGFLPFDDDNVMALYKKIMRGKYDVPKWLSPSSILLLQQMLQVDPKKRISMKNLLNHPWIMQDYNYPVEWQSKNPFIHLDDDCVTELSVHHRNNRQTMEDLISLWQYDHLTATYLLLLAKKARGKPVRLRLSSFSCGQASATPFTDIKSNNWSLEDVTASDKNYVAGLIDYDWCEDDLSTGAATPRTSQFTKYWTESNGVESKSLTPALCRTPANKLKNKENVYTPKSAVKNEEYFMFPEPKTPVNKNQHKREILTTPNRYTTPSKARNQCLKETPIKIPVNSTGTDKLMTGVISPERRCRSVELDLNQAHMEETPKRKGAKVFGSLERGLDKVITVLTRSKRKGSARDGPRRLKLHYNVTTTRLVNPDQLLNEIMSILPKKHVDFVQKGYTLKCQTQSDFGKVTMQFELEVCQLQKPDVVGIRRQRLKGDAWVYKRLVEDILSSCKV
Sequence of MAP kinase-interacting serine/threonine-protein kinase 1 (Homo sapiens) (Q9BUB5 whole entry, looked up): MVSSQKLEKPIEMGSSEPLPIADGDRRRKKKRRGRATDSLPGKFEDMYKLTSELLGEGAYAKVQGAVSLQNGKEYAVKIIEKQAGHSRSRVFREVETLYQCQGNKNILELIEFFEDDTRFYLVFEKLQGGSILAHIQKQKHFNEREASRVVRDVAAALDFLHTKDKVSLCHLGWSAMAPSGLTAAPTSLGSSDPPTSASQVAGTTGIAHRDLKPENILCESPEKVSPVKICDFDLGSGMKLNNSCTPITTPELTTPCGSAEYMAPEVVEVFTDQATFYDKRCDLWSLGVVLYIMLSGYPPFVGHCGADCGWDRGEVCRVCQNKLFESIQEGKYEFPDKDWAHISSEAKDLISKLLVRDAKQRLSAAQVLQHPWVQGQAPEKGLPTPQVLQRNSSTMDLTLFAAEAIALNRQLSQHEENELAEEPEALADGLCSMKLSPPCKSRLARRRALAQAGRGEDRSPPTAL

SMILES	inhibition [1]	inhibition [2]	inhibition [3]	inhibition [4]	inhibition [5]	inhibition [6]	inhibition [7]	inhibition [8]	inhibition [9]	inhibition [10]	inhibition [11]	inhibition [12]	inhibition [13]	inhibition [14]	inhibition [15]	inhibition [16]	inhibition [17]	inhibition [18]	inhibition [19]	inhibition [20]
c1cnn2ncc(-c3ccnc(Nc4ccc5c(c4)OCCO5)n3)c2c1	3.76%	1.81%	1.89%	2.05%	2.24%	3.74%	3.81%	4.18%	24.3%	5.06%	24.8%	3.11%	16.4%	11.6%	51.6%	3.95%	14.5%	4.36%	25.9%	0.05%
Cc1ccc(C(=O)NC2CCCCC2)cc1-c1ccc(C(=O)NCC2CC2)cc1	5.32%	3.45%	–	0.37%	0.95%	1.78%	4.53%	1.97%	0.65%	3.7%	2.82%	1.51%	1.5%	1.92%	2.41%	1.78%	2.58%	0.32%	-0.44%	0.34%
COc1cc(C)c(NC(=O)CN(C)C)cc1Nc1nc(Nc2cccc(F)c2C(N)=O)c2cc[nH]c2n1	35%	1.99%	–	0.89%	0.73%	3.1%	3.56%	-0.37%	1.38%	-0.27%	0.73%	-0.67%	0.75%	2.85%	18.1%	1.46%	0.39%	0.92%	1.25%	-2%
COc1ccccc1Nc1ncc(-c2ccccc2)o1	-4.43%	2.18%	0.52%	-0.33%	-1.84%	0.93%	1.35%	2.73%	5.68%	4.5%	4.87%	2.98%	4.33%	4.62%	8.09%	4.22%	5.88%	1.93%	7.25%	0.41%
Fc1cccc(COc2ccc(Nc3ncnc4cc(-c5ccc[nH]5)sc34)cc2Cl)c1	-2.65%	-2.61%	–	-0.38%	-0.64%	0.31%	-0.26%	1.53%	2.14%	-1.42%	-1.25%	1.49%	1.57%	4.24%	5.38%	1%	7.21%	0.75%	3.83%	-1.15%
CCn1c(-c2nonc2N)nc2cnc(Oc3cccc(NC(=O)c4ccc(OCCN5CCOCC5)cc4)c3)cc21	-1.31%	0.99%	2.71%	1.4%	0.54%	3.45%	3.54%	3.31%	13.3%	0.46%	8.24%	1.29%	4.43%	10.4%	50.5%	3.45%	13.3%	3.73%	21%	1.17%
O=C1NC(=O)C(N2CCc3ccccc32)=C1c1ccc(Cl)cc1	13.8%	1.5%	1.94%	4.64%	5.01%	10.4%	10.3%	3.93%	5.85%	5.98%	2.11%	3.11%	2.16%	4.84%	6.67%	2.34%	3.78%	1%	3.38%	0.05%
O=C1Nc2ccc(C(=O)c3ccco3)cc2C1=Cc1cc(Cl)c(O)c(Cl)c1	–	1%	6.57%	1.24%	0.24%	3.31%	2.14%	3.54%	14.2%	4.74%	8.65%	1.71%	6.69%	4.89%	17.8%	4.13%	11.5%	6.52%	34.7%	2.14%
CCCN1CCC(Oc2cc(Nc3nc(Nc4cccc(F)c4C(N)=O)c4cc[nH]c4n3)c(OC)cc2Cl)CC1	16.8%	-2.33%	–	-0.08%	-0.66%	10.3%	-0.67%	-1.22%	2.97%	-0.83%	1.93%	-0.13%	2.83%	1.25%	21.2%	1.13%	3.91%	0.85%	0.99%	-0.3%
CCN1CCC(CC(=O)Nc2n[nH]c3nc(-c4cccs4)c(Br)cc23)CC1	1.46%	0.63%	0.11%	-2.22%	-2.04%	-2.21%	-2.44%	-2.56%	-1.05%	1%	-0.75%	0.08%	0.81%	-1.63%	0.98%	42%	76.6%	2.95%	28.2%	0.07%
COC(=O)Nc1nc2cc(Oc3ccc(NC(=O)Nc4cccc(C(=O)O)c4)cc3)ccc2[nH]1	0.01%	-6.21%	–	0.64%	0.43%	0.86%	-0.42%	0.32%	3.08%	1.09%	3.98%	-0.3%	1.97%	-0.21%	0.37%	-0.48%	8.3%	0.28%	3.85%	-2.31%
NS(=O)(=O)c1cccc(-c2ccc3c(NC(=O)C4CC4)n[nH]c3c2)c1	3.03%	0.34%	–	-1.6%	-1.12%	2.07%	2.74%	0.18%	4.41%	2.87%	3.86%	1.62%	6.55%	0.79%	3.48%	-0.26%	7.26%	-1.27%	1.02%	0.51%
Nc1ncnc2occ(-c3ccc(NC(=O)Nc4cccc(C(F)(F)F)c4)cc3)c12	4.16%	0.41%	1.61%	3.79%	3.15%	9.11%	20.7%	3.95%	8.44%	3.75%	5.23%	2.8%	4.23%	3.16%	–	11.2%	38.7%	9.53%	53.9%	1.27%
COc1cc2ncn(-c3cc(OCc4ccccc4Cl)c(C(N)=O)s3)c2cc1OC	–	-1.31%	4.65%	-2.81%	-3.53%	-5.38%	-2.78%	2.4%	9.28%	1.85%	9.99%	1.66%	9.04%	2.05%	8.87%	0.61%	7.42%	1.58%	7.9%	0.69%
